Assay [1] can be described thus: qHTS assay to test for compound auto fluorescence at 535 nm (green) in HEK293 cells (AID 720680).
Assay [2] can be described thus: qHTS assay to test for compound auto fluorescence at 460 nm (blue) in HEK293 cell free culture (AID 720681). In outline: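 Compounds were added to cell-free DMEM with 10% FBS and fluorescence read directly. The blue channel used 405 nm excitation and 460 nm emission, with triamterene as the reference fluorophore.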
In general terms: qHTS replaces the single test concentration by a dilution series.

Assay [3] can be described thus: qHTS assay to test for compound auto fluorescence at 535 nm (green) in HEK293 cell free culture (AID 720682). The method, boiled down: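 Steps: dispense DMEM/10% FBS into empty wells; pin in compound or DMSO; measure fluorescence at 485/535 nm. Values are fluorescein equivalents.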
Assay [4] is described as follows: qHTS assay to test for compound auto fluorescence at 590 nm (red) in HEK293 cell free culture (AID 720683). In outline:
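Cell-free wells of DMEM with 10% FBS received compound, and intrinsic fluorescence was read at excitation/emission 540/590 nm. Values expressed as equivalence to Rose Bengal sodium.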

Assay [5] in a line: qHTS assay to test for compound auto fluorescence at 535 nm (green) in HepG2 cell free culture (AID 720686).
Assay [6] can be described thus: qHTS assay to test for compound auto fluorescence at 460 nm (blue) in HepG2 cells (AID 720687). The method, boiled down:
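HepG2 cells in MEM with 10% FBS, attached overnight at 37 C, were exposed to compound or DMSO for 1 hr at 37 C, 5% CO2. Blue fluorescence was read at 405/460 nm, with triamterene as reference fluorophore.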

The target in assay [7] is Glucocorticoid receptor (Homo sapiens) (UniProt P04150). In words: qHTS assay to identify small molecule agonists of the glucocorticoid receptor (GR) signaling pathway (AID 720691; active means well fitted activation curve with a large enough effect in the signal ratio in the repeat runs, not every such curve was filed as active; the % refers to the signal ratio). In outline:
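GR-bla HeLa cells carrying a GRE-driven beta-lactamase reporter, exposed to compounds for 18 h at 37 C. Reporter activation read as fluorescence after 2 h with LiveBLAzer B/G FRET substrate at room temperature.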

Assay [8] shares this target. The experiment in a line: qHTS assay to identify small molecule antagonists of the glucocorticoid receptor (GR) signaling pathway (AID 720692; active means well fitted inhibition curve with a large enough effect in the signal ratio in the repeat runs, not every such curve was filed as active; the % refers to the signal ratio; further: potency means the concentration at half of the fitted maximal effect). The method, boiled down:
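GR-bla HeLa cells carrying a GRE-driven beta-lactamase reporter received compound after 4 h plating, then dexamethasone (5 nM final). After 18 h at 37C, the FRET substrate was loaded for 2 h at room temperature and fluorescence read.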

The nature of assay [9]: qHTS assay to identify small molecule antagonists of the glucocorticoid receptor (GR) signaling pathway - cell viability counter screen (AID 720693). Further: nearly all actives have a fitted effect of over 55% in size. Further: potency means the concentration at half of the fitted maximal effect.
The nature of assay [10]: qHTS assay for identifying genotoxic compounds that show differential cytotoxicity against isogenic chicken DT40 cell lines with known DNA damage response pathways - wild type cell line (AID 743012). Further: nearly all actives have a fitted effect of over 60% in size. Further: potency means the concentration at half of the fitted maximal effect. The method, boiled down:
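Wild-type DT40 cells (300/well) exposed to compounds for 40 hours at 37 C/5% CO2. Viability read by CellTiter-Glo luminescence after 30 min at room temperature.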

Assay [11] can be described thus: qHTS assay for identifying genotoxic compounds that show differential cytotoxicity against isogenic chicken DT40 cell lines with known DNA damage response pathways - Rev3 mutant cell line (AID 743014). Further: nearly all actives have a fitted effect of over 55% in size. Further: potency means the concentration at half of the fitted maximal effect.
A short description of assay [12]: qHTS assay for identifying genotoxic compounds that show differential cytotoxicity against isogenic chicken DT40 cell lines with known DNA damage response pathways - Rad54/Ku70 mutant cell line (AID 743015). Further: nearly all actives have a fitted effect of over 60% in size. Further: potency means the concentration at half of the fitted maximal effect.
Assay [13] in a line: qHTS assay to identify small molecule antagonists of the androgen receptor (AR) signaling pathway - cell viability counter screen (AID 743033; further: nearly all actives have a fitted effect of over 45% in size; further: potency means the concentration at half of the fitted maximal effect).
The nature of assay [14]: qHTS assay to identify small molecule antagonists of the androgen receptor (AR) signaling pathway using the MDA cell line - cell viability counter screen (AID 743041; further: nearly all actives have a fitted effect of over 45% in size). The method, boiled down:
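MDA-kb2 AR-luc cells (MMTV-luciferase, AR/GR responsive) treated with compounds plus R1881 agonist for 16 h at 37C. CellTiter-Fluor added at 15.5 h; fluorescence read after 30 min in the same wells.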

Assay [15] can be described thus: qHTS assay to test for compound auto fluorescence at 590 nm (red) in HepG2 cell free culture (AID 720684). In outline: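 Compound was pinned into wells holding MEM with 10% FBS and no cells, and red fluorescence was read at Ex/Em 540/590 nm. Signal is expressed as auto fluorescence equivalency relative to Rose Bengal sodium.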
Assay [16] in a line: qHTS assay to test for compound auto fluorescence at 460 nm (blue) in HepG2 cell free culture (AID 720685). In outline:
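Compound (23 nL) or DMSO pinned into cell-free MEM with 10% FBS; blue fluorescence read at 405/460 nm excitation/emission, expressed as auto-fluorescence equivalency to triamterene.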

Assay [17] has as its target Androgen receptor (Homo sapiens) (UniProt P10275). In words: qHTS assay to identify small molecule antagonists of the androgen receptor (AR) signaling pathway (AID 743035; active means well fitted inhibition curve with a large enough effect in the signal ratio in the repeat runs, not every such curve was filed as active; the % refers to the signal ratio; further: potency means the concentration at half of the fitted maximal effect). In outline:
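HEK293 cells stably carrying UAS-beta-lactamase reporter, 2,000/well, given compounds plus R1881 agonist and incubated 16 h at 37C. LiveBLAzer B/G FRET substrate then added for 2 h at room temperature before fluorescence reading.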

For assay [18] the target is unchanged. In words: qHTS assay to identify small molecule agonists of the androgen receptor (AR) signaling pathway (AID 743036; active means well fitted activation curve with a large enough effect in the signal ratio in the repeat runs, with a control signal flat, not every such curve was filed as active; the % refers to the signal ratio). In outline:
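Reporter line: GeneBLAzer AR-UAS-bla-GripTite (HEK293). Steps: plate cells, 4 h rest, add compounds, 16 h at 37C, add LiveBLAzer B/G substrate, 2 h at RT, read fluorescence.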

Assay [19] has the same target. The experiment in a line: qHTS assay to identify small molecule agonists of the androgen receptor (AR) signaling pathway using the MDA cell line (AID 743040; further: nearly all actives have a fitted effect of over 20% in size). In outline: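 MDA-kb2 breast carcinoma cells carrying MMTV-luciferase (responsive to AR and GR), plated 5 h then treated 16 h with compounds at 37C, 0% CO2. Read-out was ONE-Glo luminescence after 30 min at room temperature.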

The target is the same in assay [20]. The experiment in a line: qHTS assay to identify small molecule antagonists of the androgen receptor (AR) signaling pathway using the MDA cell line (AID 743042; further: nearly all actives have a fitted effect of over 55% in size; further: potency means the concentration at half of the fitted maximal effect). The method, boiled down: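 MDA-kb2 breast carcinoma cells carrying MMTV-luciferase (AR/GR responsive) were co-treated with compounds and the agonist R1881 for 16 h at 37C. Inhibition read as ONE-Glo luminescence; CellTiter-Fluor fluorescence measured in parallel for cytotoxicity.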

The text below walks through data of PubChem BioAssay (Tox21).

SMILES strings stand for the structures. A number with no mark means an inactive call. Records with an inconclusive call do not appear. Calls of active or inactive are those of the source. Unless noted, the call rests on the fitted dose curve; in most records, active means well fitted curve in the direction sought with a large enough effect in the repeat runs; inconclusive means weak or mixed curves; inactive means no such curve, though single readings can be large; an effect the other way counts as inactive or inconclusive.

Glucocorticoid receptor (Homo sapiens), sequence (P04150 whole entry, looked up): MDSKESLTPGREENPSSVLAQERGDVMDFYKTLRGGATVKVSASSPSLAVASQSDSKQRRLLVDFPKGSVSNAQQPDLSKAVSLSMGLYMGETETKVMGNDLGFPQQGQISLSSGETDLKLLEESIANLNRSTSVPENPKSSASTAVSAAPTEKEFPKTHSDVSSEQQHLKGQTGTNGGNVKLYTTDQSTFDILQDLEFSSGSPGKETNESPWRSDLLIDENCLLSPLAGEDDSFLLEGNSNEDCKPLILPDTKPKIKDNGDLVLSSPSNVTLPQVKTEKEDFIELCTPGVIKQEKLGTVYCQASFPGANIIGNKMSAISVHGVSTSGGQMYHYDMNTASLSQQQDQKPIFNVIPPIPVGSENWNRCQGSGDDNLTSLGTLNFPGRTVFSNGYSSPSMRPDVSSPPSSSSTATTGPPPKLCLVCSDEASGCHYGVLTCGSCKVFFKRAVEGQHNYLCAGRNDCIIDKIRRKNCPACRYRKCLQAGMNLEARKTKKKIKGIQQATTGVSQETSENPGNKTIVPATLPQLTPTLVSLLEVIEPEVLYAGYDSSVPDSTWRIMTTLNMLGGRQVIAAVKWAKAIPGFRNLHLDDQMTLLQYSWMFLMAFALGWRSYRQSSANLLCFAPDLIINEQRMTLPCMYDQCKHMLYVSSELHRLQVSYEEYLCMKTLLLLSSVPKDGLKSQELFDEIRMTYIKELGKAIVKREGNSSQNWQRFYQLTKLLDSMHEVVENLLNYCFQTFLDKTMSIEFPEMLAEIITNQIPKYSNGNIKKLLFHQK
Androgen receptor (Homo sapiens), sequence (P10275 whole entry, looked up): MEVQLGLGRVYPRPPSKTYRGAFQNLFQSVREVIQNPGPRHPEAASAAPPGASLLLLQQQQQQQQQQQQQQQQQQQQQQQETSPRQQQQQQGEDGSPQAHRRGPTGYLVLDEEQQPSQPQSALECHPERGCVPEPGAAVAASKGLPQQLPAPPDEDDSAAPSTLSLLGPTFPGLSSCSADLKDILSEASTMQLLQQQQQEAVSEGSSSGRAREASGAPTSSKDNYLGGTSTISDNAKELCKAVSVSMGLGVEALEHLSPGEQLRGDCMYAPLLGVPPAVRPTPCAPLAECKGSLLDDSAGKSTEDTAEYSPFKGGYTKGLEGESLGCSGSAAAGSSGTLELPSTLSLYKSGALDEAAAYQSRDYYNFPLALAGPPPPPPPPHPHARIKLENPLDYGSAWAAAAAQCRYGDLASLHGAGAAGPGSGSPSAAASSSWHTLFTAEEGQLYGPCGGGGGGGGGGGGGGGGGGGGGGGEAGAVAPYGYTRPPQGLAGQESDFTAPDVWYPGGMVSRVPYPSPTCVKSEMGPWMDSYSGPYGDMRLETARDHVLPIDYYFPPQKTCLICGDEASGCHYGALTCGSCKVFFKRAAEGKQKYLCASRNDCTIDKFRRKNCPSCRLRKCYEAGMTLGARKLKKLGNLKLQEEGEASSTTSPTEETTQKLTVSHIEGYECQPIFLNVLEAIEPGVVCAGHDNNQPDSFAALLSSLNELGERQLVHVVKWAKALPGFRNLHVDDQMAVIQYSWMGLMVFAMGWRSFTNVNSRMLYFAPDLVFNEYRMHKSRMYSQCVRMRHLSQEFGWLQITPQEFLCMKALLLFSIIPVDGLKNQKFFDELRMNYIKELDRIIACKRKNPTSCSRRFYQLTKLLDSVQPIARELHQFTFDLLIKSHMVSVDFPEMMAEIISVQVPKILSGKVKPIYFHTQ

On to `CN1CC(=O)N2[C@H](c3ccc4c(c3)OCO4)c3[nH]c4ccccc4c3C[C@@H]2C1=O`, for which the compound was called inactive in assay [1], in assay [3], in [4] and in [5]. For the same compound, the Potency entry in assay [2], in assay [6], in [7], in assay [8], in assay [9] and in assay [10] was “inactive” in each case. For the same compound, the Potency result in assay [11], in assay [12], in assay [13] and in assay [14] was “inactive” in each case.

Turning to `COc1ccccc1Oc1c(NS(=O)(=O)c2ccc(C(C)(C)C)cc2)nc(-c2ncccn2)nc1OCCO`, the compound was called inactive in assay [1], in assay [4], in assay [15] and in [5]. The Potency entry in assay [2], in [16], in [6], in assay [7], in assay [8] and in assay [9] was “inactive” throughout. Also, the Potency result in [10], in assay [11], in assay [12], in [13] and in assay [14] was “inactive” in each case.

For `Cc1cc(=O)c2c(O)c3c(O)cc(=O)c4c3c3c(cc(O)c1c23)C(C)(C)C=4O`, the compound was called inactive in [1], in assay [3], in assay [4] and in assay [15]. For the same compound, the Potency result in assay [2], in assay [6], in assay [13] and in assay [14] was “inactive” each time. Besides, the Potency in [9] is 1.69 µM (active); in assay [10], 0.944 µM (active); in assay [11], 1.06 µM (active); in [12] it was 1.06 µM (active).

As to `Oc1cccc(O)c1O`, the outcome in assay [1], in [3], in assay [4] and in assay [5] was inactive. For the same compound, the Potency result in assay [2], in [16], in assay [6], in [7], in assay [8] and in [9] was “inactive” each time. Besides, the Potency result in assay [13] and in assay [14] was “inactive” each time. The Potency in [10] is 26.6 µM (active); in [11], 48.1 µM (active).

As to `CN(C)CCN1C(=O)c2ccccc2N(C)c2ccccc21`, the outcome in assay [1], in [3], in assay [4] and in assay [5] was inactive. In addition, the Potency result in assay [2], in [6], in assay [9], in assay [10], in [11] and in [12] was “inactive” throughout. In addition, the Potency result in assay [13] and in [14] was “inactive” in each case.

With `CCC1CO1` (configuration not stated), the result in assay [1], in assay [3], in assay [4] and in assay [5] was inactive. In addition, the Potency entry in assay [2], in [16], in assay [6], in assay [7], in assay [8] and in assay [9] was “inactive” throughout. For the same compound, the Potency entry in assay [10], in assay [11], in [12], in assay [13] and in assay [14] was “inactive” in each case.

Consider `Cc1ccco1`, for which the call in assay [1], in [3], in assay [4] and in assay [5] was inactive. The Potency result in [2], in [16], in [6], in [7], in assay [8] and in assay [9] was “inactive” throughout. For the same compound, the Potency result in assay [10], in [11], in assay [12], in assay [13] and in [14] was “inactive” in each case.

`COc1ccccc1N1CCN(CCCCNC(=O)c2ccc(-c3ccc(C(C)=O)cc3)cc2)CC1`: the outcome in assay [1], in [4], in assay [15] and in [5] was inactive. Further, the Potency entry in assay [2], in [16], in [6], in [7], in assay [8] and in assay [9] was “inactive” each time. The Potency result in [10], in assay [11], in assay [12] and in [13] was “inactive” each time.

With `C=C(C)C(=O)OCCOCCOC(=O)C(=C)C`, the compound was classed as inactive in [1], in [3], in assay [4] and in assay [5]. For the same compound, the Potency entry in [2], in assay [6], in assay [10], in [11], in [12] and in [13] was “inactive” throughout. Moreover, the Potency result in assay [14] was “inactive”.

For `CCCCCCCCCCCCCCN(CCO)CCO`, the call in assay [1], in assay [3], in assay [4] and in assay [5] was inactive. Also, the Potency entry in assay [2], in assay [16], in assay [6] and in assay [14] was “inactive” each time. The Potency in [8] is 19.5 µM (active); in assay [10], 2.43 µM (active); in [11], 1.09 µM (active); in [12] it was 2.43 µM (active); in assay [13] it was 43.6 µM (active).

In the case of `CC(C)(O)c1ccc(CNC(=O)c2cccnc2Oc2ccc3nonc3c2)cc1`, the compound was classed as inactive in assay [1], in [3], in [4] and in assay [5]. Besides, the Potency entry in assay [2], in assay [16], in assay [6], in [7], in assay [8] and in assay [14] was “inactive” in each case. The results for the Potency in assay [10], in assay [11] and in assay [12] were 61.1 µM (active), 68.6 µM (active) and 61.1 µM (active), respectively.

As for `C=CCc1ccccc1OCC(O)CNC(C)C` (configuration not stated), the result in assay [1], in [3], in [4], in assay [5], in [18] and in assay [19] was inactive. The Potency result in [2], in assay [16], in [6], in assay [9], in assay [10] and in [13] was “inactive” throughout. The Potency entry in assay [17], in assay [14] and in assay [20] was “inactive” throughout.

For `Oc1ccc(Cl)c2cccnc12`, the result in [1], in assay [3], in assay [4], in [5], in [18] and in assay [19] was inactive. Besides, the Potency entry in [2], in assay [16], in assay [6], in [7], in [8] and in assay [9] was “inactive” each time. Besides, the Potency in [10] was 2.98 µM (active); in [11], 4.22 µM (active); in [12] it was 6.68 µM (active); in assay [13], 13.4 µM (active); in [17], 19 µM (active); in [20], 9.44 µM (active).

Take `O=C1c2ccccc2C(=O)c2c(O)c(O)cc(O)c21`: the compound was called inactive in assay [1], in assay [3], in assay [15], in assay [5] and in assay [19]. The Potency entry in assay [2], in assay [16], in [6], in [7], in assay [9] and in [10] was “inactive” throughout. The Potency result in assay [13] and in assay [20] was “inactive” in each case. Further, the Potency in assay [12] was 48.6 µM (active).

Consider `C=CC(C)(CCC=C(C)C)OC(=O)CC(C)C` (configuration not stated), for which the outcome in assay [1], in assay [3], in assay [4] and in assay [5] was inactive. Also, the Potency entry in [2], in assay [16], in assay [6], in assay [7], in assay [8] and in assay [9] was “inactive” in each case. In addition, the Potency result in [10], in assay [11], in [12], in assay [13] and in assay [14] was “inactive” throughout.

Take `O=C(O)c1ccc(OCCCOc2ccc(C(=O)O)cc2)cc1`: the result in assay [1], in assay [3], in assay [4] and in assay [5] was inactive. The Potency result in assay [2], in assay [16], in assay [6], in [9], in assay [10] and in assay [12] was “inactive” each time. In addition, the Potency result in assay [13] and in assay [14] was “inactive” each time.
